High-throughput results: PubChem BioAssay, National Center for Advancing Translational Sciences (NCATS)
HT1080 IDH1KD tx = kills HT-1080 cells with IDH1 knockdown; HT-1080 IDH1 knockdown viability, ATP luminescence, 48 h; Potency, µM (doses to about 46.1 µM), for inactives: at the top dose activity, negative = toxicity, usual class: cytotoxic; 360,000 compounds, 2% hits; AID 686971;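 note: potency is the fitted concentration of half-maximal effect; 0% = DMSO wells and -100% = cell-free medium wells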
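% activity derives from luminescence (CellTiter-Glo), normalised to DMSO and no-cell wells. HT-1080-IDH1KD cells, 750/well, had 48 h compound exposure at 37 °C.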
TDP1 cell noCPT = qHTS for Inhibitors of human tyrosyl-DNA phosphodiesterase 1 (TDP1): qHTS in cells in absence of CPT; DT40 Tdp1-/- hTDP1 cells, no CPT, ATP luminescence, 48 h; Potency, µM (highest dose often 46.2 µM), without a hit: top-dose activity change, negative = growth inhibition, most hits filed as inhibitors; 420,000 compounds, 15% hits; note: potency is the fitted concentration of half-maximal effect; nearly all actives have a fitted effect of over 55% in size
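Chicken DT40 Tdp1-/- cells stably complemented with human TDP1 were seeded at 400 cells/well with DMSO in place of 20 nM camptothecin. After compound pinning, cells grew at least 48 hr at 37 °C; viability read by CellTiter-Glo luminescence.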
HT1080-NT tox = kills 2HG-producing HT-1080-NT fibrosarcoma cells. HT-1080-NT fibrosarcoma viability, CellTiter-Glo ATP luminescence, 48 h. Potency, µM (top dose mostly 46.1 µM), for inactives: at the highest dose activity, negative = less viability, usual class: cytotoxic. 360,000 compounds, 1.6% hits;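 note: NT is the 2HG producing partner of a matched IDH1 knockdown line; potency is the fitted concentration of half-maximal effect; 0% = DMSO-treated cells and -100% = media-only wells without cells; nearly all actives have a fitted effect of over 55% in size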
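HT-1080-NT; 750 cells/well; 5% FBS RPMI; 48 h compound, 37 degrees C; CellTiter-Glo luminescence; curve fitting and curve-class assignment.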
TDP1 cell CPT = growth inhibition of DT40 Tdp1-/-;hTDP1 cells with camptothecin (screen for TDP1 inhibitors); 420,000 compounds, 12% hits; AID 686979; Potency, µM (highest dose often 46.2 µM), without a hit: at the highest dose activity change, negative = growth inhibition, actives largely listed as inhibitors; chicken DT40 Tdp1-/-;hTDP1 cells + 20 nM CPT, ATP luminescence, 48 h; note: potency is the fitted concentration of half-maximal effect; nearly all actives have a fitted effect of over 55% in size
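Chicken DT40 Tdp1-/- cells complemented with human TDP1, 400 cells/well, exposed to compounds plus 20 nM camptothecin for at least 48 h at 37 C; viability read as ATP content by CellTiter-Glo luminescence.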
IL-1B inflam inh = inhibitors of inflammasome signaling (IL-1 beta secretion). THP-1 LPS/ATP IL-1B secretion, AlphaLISA, 16 h; stronger effect = lower value. activity change, % at 57.5 µM. 360,000 compounds, 4.7% hits. AID 743279; in the data active = activity change below about -50%; inconclusive = mostly about -30% to -49%
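THP-1 cells pretreated 1 hr with compounds (up to 57.5 uM final), then stimulated with LPS (250 ng/mL final) plus ATP (1.25 mM final); secreted IL-1B measured by AlphaLISA after 16 hr, decreased signal indicating inhibition.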
Active calls of the source: *; i = inactive; ? = inconclusive; nt = no result given. Sampled rows, rich in hits. Any-hit rate of the full collection: about 19%. Unless noted, calls come from the whole dose curve; as a rule, active = well fitted curve in the direction sought with a large enough effect; inconclusive = small, poorly fitted or top-dose-only effect, or another doubt; inactive = no such curve, though single readings can be large; an effect the other way counts as inactive or inconclusive. Unless noted, % is set by controls: 0 for no effect and ±100 for the full control effect.

SMILES	HT1080 IDH1KD tx	TDP1 cell noCPT	HT1080-NT tox	TDP1 cell CPT	IL-1B inflam inh
O=C(Nc1ccccc1C(=O)NCc1ccco1)Nc1cccc2ccccc12	?	11.6µM*	?	20.6µM*	?
CCOC(=O)C1(Cc2ccccc2)CCCN(Cc2cccc(C(C)=O)c2)C1 (stereo unspecified)	6.6%	16.4µM*	0.1%	?	15.1
Cc1cc2c(cc1C)-n1nnnc1C(N1CCN(CC(=O)NC(C)C)CC1)C(=O)N2 (stereo unspecified)	12.6%	-27.9%	19.0%	?	-3.4
CCOc1ccc(NC2c3ccccc3C(=O)N2Cc2ccco2)cc1 (stereo unspecified)	-6.3%	11.6µM*	-3.8%	16.4µM*	12.5
CCN(C(=O)c1cc2c(s1)-c1ccccc1OC2)c1cccc(C(F)(F)F)c1	nt	18.4µM*	nt	18.4µM*	nt
C=CCN1C(=O)C(O)(CC(=O)c2ccc(-n3cccc3)cc2)c2ccccc21 (stereo unspecified)	-13.6%	?	-6.2%	?	4.5
NC(=O)c1ccsc1NC(=O)c1ccc(N2CCCC2=O)cc1	-18.9%	?	-22.8%	?	-56.3*
COC1=C(OC)C(=O)c2ccccc2C1=O	?	8.91µM*	?	7.94µM*	nt
CCc1nn(CC(=O)NC(C)CCc2ccccc2)c(=O)c2cc3occc3n12 (stereo unspecified)	1.2%	?	0.9%	?	2.1
CCCNC(=O)C1(C)CCCN(C(=O)c2ccc3ccccc3c2)C1 (stereo unspecified)	16.5%	?	?	-18.8%	9.5
COc1cccc(C(c2sc3nc(-c4ccco4)nn3c2O)N2CCN(C)CC2)c1 (stereo unspecified)	nt	-18.7%	nt	0.1%	nt
O=C(Nc1ccncc1)c1cc(-c2ccccc2)nc2ccccc12	?	20.6µM*	-26.4%	?	4.5
CCc1ccc(NC(=O)CCS(=O)(=O)c2ccc3c(c2)oc(=O)n3C)cc1	nt	-18.8%	nt	-27.4%	nt
CCOC(=O)C1CCCN(c2cc(C)nc3c(-c4ccccc4OC)c(C)nn23)C1 (stereo unspecified)	nt	?	nt	13µM*	nt
COc1ccc(CN2CCN(Cc3c[nH]c4ccccc34)CC2)cc1OC	-13.8%	-12.2%	-0.2%	-28.9%	-25.2
Cc1ccc2[nH]cc(C(c3ccccc3)c3ccc(Cl)s3)c2c1 (stereo unspecified)	nt	14.6µM*	nt	?	nt
COc1ccc2[nH]c(C(O)C(O)c3nc4c(OC)c(OC)ccc4[nH]3)nc2c1OC (stereo unspecified)	nt	0.282µM*	nt	1µM*	nt
COc1ccc2c(c1)CC(C(=O)N1CCC(C(N)=O)CC1)CO2 (stereo unspecified)	nt	-15.2%	nt	-8.9%	nt
COc1ccccc1NC(=O)c1c(NC(=O)c2ccccc2F)sc2c1CCC2	nt	-0.6%	nt	-7.6%	nt
Clc1cccc(-c2cc3nc(NCCOc4ccccc4)ccn3n2)c1	-11.6%	-5.2%	-6.5%	-2.3%	-17.3
CC(NC(=O)c1cccs1)C(c1cccs1)N1CCOCC1 (stereo unspecified)	13.4%	-19.4%	0.6%	1.5%	0.0
C=CCC[C@@H](Cc1ccc(F)cc1)C(=O)OC[C@H](C)NC(=O)[C@@H](CC=C)CC(=O)N[C@@H](CO)Cc1ccccc1	2.8%	?	16.7%	?	14.6
CCc1nnc(NC(=O)CSc2nnc3nc(C)cc(C)n23)s1	10.6%	0.4%	16.1%	-7.2%	14.4
COc1ccc([C@@H]2C[C@H]3CN(Cc4ccccc4OC)C(=O)[C@]34CCCN24)cc1C	-23.9%	18.4µM*	-18.8%	?	14.7
CC(/C=C/c1ccc(Cl)o1)=C\C(=O)O	18.0%	-4.1%	3.1%	-6.8%	-4.0
Cc1cccc(Nc2cc(C)c3c(O)cccc3n2)c1C	?	23.1µM*	?	20.6µM*	-101.1*
Cc1nn(Cc2ccccc2Cl)c2sc(C(=O)Nc3nccs3)cc12	-21.7%	?	-29.3%	-19.2%	17.1
CCOC(=O)N1CCC(NC(=O)c2ccc3c(c2)N(CC)CCS3)CC1	-15.4%	?	-0.4%	20.6µM*	20.4
CC1=NN(c2ccccc2)C(=O)/C1=C\c1cc(C)n(-c2ccccc2)c1C	6.4%	23.1µM*	9.7%	?	i
Cc1ccc(C)c(N2C(=O)N(Cc3ccccc3C)c3ccccc3S2(=O)=O)c1	nt	29.1µM*	nt	18.4µM*	nt
